High-throughput results as filed in PubChem BioAssay.
Most compounds without a hit are left out; they make up all but 4.6% or so of the library.
Lassa entry inh: inhibitors of Lassa virus binding or cell entry. Lassa virus pseudotype entry inhibition, cell reporter. Potency, µM (highest dose often 37.9 µM), for the others: top-dose activity change, negative = inhibition, hits mostly inhibitors. 300,000 tested, 1.2% active. AID 540256; calls by dose curve; tested in HEK293 cells; also: nearly all actives have a fitted effect of over 50% in size
MARV entry inh: blocks Marburg virus binding to or entry into cells; Potency, µM (titrated, usually from 37.8 µM), without a hit: top-dose activity change, negative = inhibition, usual class: inhibitors; AID 540276; Marburg virus pseudotyped entry inhibition, cell reporter; 300,000 tested, 1.8% active; calls by dose curve; tested in HEK293 cells
HCV inh: HCV inhibition; Huh7.5.1 HCVcc-Cre infection, luciferase reporter, 44 h; Potency, µM (top dose mostly 41.8 µM), without a hit: at the top dose activity change, negative = inhibition, most hits filed as inhibitors; 340,000 tested, 3.4% active; AID 651820; active = well fitted inhibition curve with a large enough effect; inconclusive = small, poorly fitted or top-dose-only effect, or another doubt; inactive = no such curve, though single readings can be large or run the other way
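Luciferase read-out (15 sec integration) after a 15 min room-temperature substrate step quantifies HCVcc-Cre infection. Cells, 1,000 per well, had compound added 4 h post-plating, then virus at ~0.5 moi, and were cultured 44 h.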
VACV Venus inh: vaccinia inhibition (Venus reporter) | Vaccinia virus Venus reporter expression, fluorescence | 330,000 tested, 0.46% active | Potency, µM (top dose mostly 36.5 µM), without a hit: at the top dose activity change, negative = inhibition, hits mostly inhibitors | AID 720580; calls by dose curve; tested in A549 cells; also: nearly all actives have a fitted effect of over 30% in size
Vaccinia mCherry: vaccinia inhibition (mCherry reporter) | Vaccinia virus mCherry reporter infection, fluorescence | Potency, µM (doses to about 36.5 µM), without a hit: at the top dose activity change, negative = inhibition, actives largely listed as inhibitors | 310,000 tested, 0.63% active; calls by dose curve; tested in A549 cells; also: nearly all actives have a fitted effect of over 35% in size
* marks the source's active call; other numbers are inactive results; [ ] = remark or other dose. % is scaled to controls: 0 for no effect and ±100 for the full control effect; potency is read from the fitted curve at half-maximal effect.

Screening COc1ccc(C)cc1NC(=O)CSc1ccc(-c2ccco2)nn1 returned Lassa entry inh 4%, MARV entry inh -22%, HCV inh 10µM*, VACV Venus inh -19% and Vaccinia mCherry inconclusive.
COc1cccc(/C=N/NC(=O)c2cc3cc([N+](=O)[O-])ccc3s2)c1O was read as Lassa entry inh inconclusive, MARV entry inh 1.8µM*, HCV inh inconclusive, VACV Venus inh inconclusive and Vaccinia mCherry 5µM*.
For COc1ccc(NC(=O)c2ccc(-c3ccc(-c4noc(C)n4)cc3C)cc2)cc1OCCN(C)C the results were VACV Venus inh -26% and Vaccinia mCherry -15%.
For O=C(NCCCO)C(=O)Nc1ccc2c(c1)N(S(=O)(=O)c1cccs1)CCC2 the results were Lassa entry inh -11%, MARV entry inh -10%, HCV inh inconclusive, VACV Venus inh inconclusive and Vaccinia mCherry -29%.
For COC(=O)c1ccccc1NC(=O)CN1CCCCC1 the results were Lassa entry inh inconclusive, MARV entry inh inconclusive, HCV inh -23%, VACV Venus inh active and Vaccinia mCherry active.
Screening COc1ccc2c(c1)-c1nc(-n3ncc(C(=O)NC[C@@H]4CCCN5CCCC[C@H]45)c3C)ncc1CC2 returned VACV Venus inh inconclusive and Vaccinia mCherry 13µM*.
`Clc1ccccc1/C=N/NC1=Nc2cccc3cccc1c23` gave Lassa entry inh inconclusive, MARV entry inh inconclusive, HCV inh -12%, VACV Venus inh 58% and Vaccinia mCherry -29%.
CCn1c(SCC(=O)N/N=C/c2c[nH]c3ccccc23)nnc1-c1ccc(C(C)(C)C)cc1 was read as Lassa entry inh 4.5µM*, MARV entry inh inconclusive, HCV inh inconclusive, VACV Venus inh -25% and Vaccinia mCherry inconclusive.
O=[N+]([O-])c1ccc(SNc2ccccc2)c([N+](=O)[O-])c1 was read as Lassa entry inh -20%[46.1 µM], MARV entry inh inconclusive, HCV inh -25%, VACV Venus inh -13% and Vaccinia mCherry -4%.
`Cc1ccccc1NC(=O)CSc1nc(-c2ccccc2)cn1-c1ccccc1F` gave Lassa entry inh inconclusive, VACV Venus inh -8% and Vaccinia mCherry -13%.
For Cc1cccc(N=C2Sc3nc4c(C)c(C)ccc4cc3CN2CCN2CCOCC2)c1 the results were Lassa entry inh 23µM*, MARV entry inh 16µM*, HCV inh 13µM*, VACV Venus inh inconclusive and Vaccinia mCherry -11%.
For COc1ccc(N=C2S/C(=C\c3cc(C)n(C)c3C)C(=O)N2C)cc1 the results were Lassa entry inh 4.5µM*, MARV entry inh inconclusive, HCV inh 11µM* and VACV Venus inh -29%.
CCN1C(=O)[C@H]2[C@@H](c3ccc(-c4ccc5c(c4)OCO5)c(OC)c3)N[C@@](C)(C(=O)OC)[C@H]2C1=O was read as HCV inh 3.2µM*, VACV Venus inh -11% and Vaccinia mCherry inactive.
For O=C(/C=C/c1ccc2c(c1)OCO2)Nc1nc(-c2ccc(F)cc2F)cs1 the results were Lassa entry inh 18%, MARV entry inh 3% and HCV inh -15%.
For COc1ccc(C(=O)N/N=C(\c2ccccc2)c2ccccn2)cc1 the results were Lassa entry inh inconclusive, MARV entry inh 9.2µM*, HCV inh 2.8µM*, VACV Venus inh inconclusive and Vaccinia mCherry 2.2µM*.
Screening COc1ccc(CCNS(=O)(=O)c2ccc3c(c2)CC(C)N3C(=O)C2CCC2)cc1OC (stereo unspecified) returned Lassa entry inh -28%[46.1 µM], VACV Venus inh -14% and Vaccinia mCherry -9%.
For COc1ccccc1NC(=O)c1ccc(NC(=O)c2ccco2)cc1 the results were Lassa entry inh inconclusive, MARV entry inh inconclusive, HCV inh -11%, VACV Venus inh -6% and Vaccinia mCherry 13%.
`c1ccc(-c2nn3c(-c4ccccc4)nnc3s2)cc1` gave Lassa entry inh -1%, MARV entry inh 5%, HCV inh 15%, VACV Venus inh -25% and Vaccinia mCherry -25%.
CCN(CC)C(=O)c1ccc2nc3ccccc3nc2c1 was read as Lassa entry inh 21%, MARV entry inh 25%, HCV inh -5%, VACV Venus inh inconclusive and Vaccinia mCherry 2.2µM*.
`C#CCNC(=O)[C@H]1C=C(OC)C(=O)C[C@H](c2ccccc2)[C@H]1C` gave MARV entry inh 8%[14.2 µM].
Cc1cccc(NC(=O)Cn2c(=O)n(Cc3ccc4c(c3)OCO4)c(=O)c3ccccc32)c1 was read as Lassa entry inh -2%[46.1 µM], MARV entry inh 6%[46.1 µM], VACV Venus inh -8% and Vaccinia mCherry -18%.
COc1ccc(C(=O)Nc2ccc3[nH]ccc3c2)cc1 was read as Lassa entry inh 1.4µM*, MARV entry inh inconclusive, HCV inh inconclusive, VACV Venus inh -25% and Vaccinia mCherry inconclusive.
For COc1ccccc1/C=C/c1ccnc2ccccc12 the results were VACV Venus inh -18% and Vaccinia mCherry 14%.
Screening COC(=O)C1Cc2c([nH]c3ccccc23)C2CCC(=O)N12 (stereo unspecified) returned VACV Venus inh -7% and Vaccinia mCherry inactive.
